Assays:
Experiment in all cases: log2 ratio of Biotin-Ahx-Ub-VS probe labelling (fragment/DMSO); higher = less target engagement (more negative = stronger competition), active = hit call of the paper (q ≤ 0.05, log2 ratio ≤ -1)
Details in all cases: compound concentration: 200 uM; treatment time: 3 h
[1] = biological target: T1, USP19 (UniProt O94966)
T1 sequence (whole entry): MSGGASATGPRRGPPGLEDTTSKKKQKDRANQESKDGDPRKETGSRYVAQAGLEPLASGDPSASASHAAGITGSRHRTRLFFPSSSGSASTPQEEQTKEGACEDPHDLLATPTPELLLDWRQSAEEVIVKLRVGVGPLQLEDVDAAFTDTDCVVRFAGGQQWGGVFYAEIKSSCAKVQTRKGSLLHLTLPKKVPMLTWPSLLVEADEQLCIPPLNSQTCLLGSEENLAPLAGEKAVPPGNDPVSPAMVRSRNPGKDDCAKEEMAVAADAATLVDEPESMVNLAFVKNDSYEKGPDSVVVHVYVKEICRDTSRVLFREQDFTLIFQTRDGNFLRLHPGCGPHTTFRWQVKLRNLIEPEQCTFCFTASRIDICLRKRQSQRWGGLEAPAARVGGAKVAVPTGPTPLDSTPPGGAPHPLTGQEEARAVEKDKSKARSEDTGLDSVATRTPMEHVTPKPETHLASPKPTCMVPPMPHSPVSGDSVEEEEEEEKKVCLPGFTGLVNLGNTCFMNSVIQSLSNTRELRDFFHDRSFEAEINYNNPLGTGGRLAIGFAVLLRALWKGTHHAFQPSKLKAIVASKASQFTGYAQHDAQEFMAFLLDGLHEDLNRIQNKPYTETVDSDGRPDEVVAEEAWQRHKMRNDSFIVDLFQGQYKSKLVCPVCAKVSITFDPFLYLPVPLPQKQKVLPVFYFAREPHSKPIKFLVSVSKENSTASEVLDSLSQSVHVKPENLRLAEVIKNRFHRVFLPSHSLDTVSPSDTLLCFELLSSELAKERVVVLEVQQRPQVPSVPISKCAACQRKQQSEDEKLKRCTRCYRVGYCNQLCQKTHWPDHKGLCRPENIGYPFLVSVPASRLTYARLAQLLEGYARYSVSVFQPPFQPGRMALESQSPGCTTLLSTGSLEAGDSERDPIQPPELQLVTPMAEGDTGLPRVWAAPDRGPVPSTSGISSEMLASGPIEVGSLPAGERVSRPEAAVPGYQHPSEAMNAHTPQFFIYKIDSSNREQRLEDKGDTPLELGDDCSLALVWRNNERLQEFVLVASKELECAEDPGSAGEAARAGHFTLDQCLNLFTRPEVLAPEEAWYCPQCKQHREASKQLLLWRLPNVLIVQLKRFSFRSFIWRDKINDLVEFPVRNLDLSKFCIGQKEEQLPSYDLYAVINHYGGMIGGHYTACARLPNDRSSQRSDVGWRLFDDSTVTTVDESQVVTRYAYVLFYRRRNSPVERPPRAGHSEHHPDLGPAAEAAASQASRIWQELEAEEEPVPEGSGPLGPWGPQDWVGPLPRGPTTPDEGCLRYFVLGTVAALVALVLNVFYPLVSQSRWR
Method in brief: (§1)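 Fragment (200 µM) or vehicle was incubated for 3 h with triplicate HEK293T lysate samples of 495 µg, which were then treated with Biotin-Ahx-Ub-VS at 0.5 µM final for 1 h. Labelled DUBs were enriched on NeutrAvidin, digested with LysC and trypsin, and analysed by diaPASEF LC-MS/MS. Values are average log2 fragment/vehicle ratios from an unpaired t-test on global-median-normalised Spectronaut label-free quantities, using proteins with ≥2 unique peptides.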

[2] = biological target: T2, USP22 (UniProt Q9UPT9)
T2 sequence (whole entry): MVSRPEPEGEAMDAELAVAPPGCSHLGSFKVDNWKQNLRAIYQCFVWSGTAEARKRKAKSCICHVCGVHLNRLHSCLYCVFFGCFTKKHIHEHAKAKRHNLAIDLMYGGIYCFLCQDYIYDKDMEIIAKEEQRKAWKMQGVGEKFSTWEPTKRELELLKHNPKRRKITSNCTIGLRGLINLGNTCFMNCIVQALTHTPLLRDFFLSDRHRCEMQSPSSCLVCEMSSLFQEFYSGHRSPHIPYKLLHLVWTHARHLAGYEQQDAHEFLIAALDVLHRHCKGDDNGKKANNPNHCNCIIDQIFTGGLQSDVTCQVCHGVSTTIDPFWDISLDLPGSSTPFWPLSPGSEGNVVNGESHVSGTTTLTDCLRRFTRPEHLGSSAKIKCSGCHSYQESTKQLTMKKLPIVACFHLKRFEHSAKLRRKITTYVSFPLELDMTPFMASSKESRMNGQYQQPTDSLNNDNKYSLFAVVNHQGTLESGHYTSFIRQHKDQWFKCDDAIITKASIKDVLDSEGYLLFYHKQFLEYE
Method in brief: as §1

[3] = biological target: USP24 (UniProt Q9UPU5)
Method in brief: as §1

[4] = biological target: T3, USP25 (UniProt Q9UHP3)
T3 sequence (whole entry): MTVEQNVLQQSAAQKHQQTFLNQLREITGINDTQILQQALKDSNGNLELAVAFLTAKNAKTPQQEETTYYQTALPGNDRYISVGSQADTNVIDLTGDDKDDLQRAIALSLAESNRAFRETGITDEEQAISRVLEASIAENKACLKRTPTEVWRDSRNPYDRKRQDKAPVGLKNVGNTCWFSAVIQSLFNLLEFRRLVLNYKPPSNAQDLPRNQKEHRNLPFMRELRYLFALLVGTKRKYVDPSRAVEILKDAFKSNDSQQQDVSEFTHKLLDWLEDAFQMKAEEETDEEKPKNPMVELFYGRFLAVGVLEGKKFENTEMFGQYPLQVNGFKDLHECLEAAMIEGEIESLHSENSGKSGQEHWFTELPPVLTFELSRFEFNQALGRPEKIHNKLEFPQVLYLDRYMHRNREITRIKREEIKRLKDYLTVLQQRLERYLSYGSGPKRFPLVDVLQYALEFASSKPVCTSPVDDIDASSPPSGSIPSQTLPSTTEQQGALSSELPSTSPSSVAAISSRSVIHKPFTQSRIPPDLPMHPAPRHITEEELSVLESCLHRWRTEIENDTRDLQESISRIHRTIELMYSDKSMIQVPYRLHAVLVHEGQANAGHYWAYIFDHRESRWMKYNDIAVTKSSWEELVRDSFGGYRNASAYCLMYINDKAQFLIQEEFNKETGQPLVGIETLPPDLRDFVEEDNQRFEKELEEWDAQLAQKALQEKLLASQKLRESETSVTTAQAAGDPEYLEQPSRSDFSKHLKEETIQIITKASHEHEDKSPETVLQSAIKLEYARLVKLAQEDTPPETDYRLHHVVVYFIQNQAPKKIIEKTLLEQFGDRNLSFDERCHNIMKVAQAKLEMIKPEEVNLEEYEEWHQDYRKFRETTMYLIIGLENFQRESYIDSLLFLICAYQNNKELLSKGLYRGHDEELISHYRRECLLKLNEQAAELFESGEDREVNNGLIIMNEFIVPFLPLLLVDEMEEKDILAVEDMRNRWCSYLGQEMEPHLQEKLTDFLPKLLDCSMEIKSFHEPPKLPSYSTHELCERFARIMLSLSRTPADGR
Method in brief: as §1

[5] = biological target: T4, USP28 (UniProt Q96RU2)
T4 sequence (whole entry): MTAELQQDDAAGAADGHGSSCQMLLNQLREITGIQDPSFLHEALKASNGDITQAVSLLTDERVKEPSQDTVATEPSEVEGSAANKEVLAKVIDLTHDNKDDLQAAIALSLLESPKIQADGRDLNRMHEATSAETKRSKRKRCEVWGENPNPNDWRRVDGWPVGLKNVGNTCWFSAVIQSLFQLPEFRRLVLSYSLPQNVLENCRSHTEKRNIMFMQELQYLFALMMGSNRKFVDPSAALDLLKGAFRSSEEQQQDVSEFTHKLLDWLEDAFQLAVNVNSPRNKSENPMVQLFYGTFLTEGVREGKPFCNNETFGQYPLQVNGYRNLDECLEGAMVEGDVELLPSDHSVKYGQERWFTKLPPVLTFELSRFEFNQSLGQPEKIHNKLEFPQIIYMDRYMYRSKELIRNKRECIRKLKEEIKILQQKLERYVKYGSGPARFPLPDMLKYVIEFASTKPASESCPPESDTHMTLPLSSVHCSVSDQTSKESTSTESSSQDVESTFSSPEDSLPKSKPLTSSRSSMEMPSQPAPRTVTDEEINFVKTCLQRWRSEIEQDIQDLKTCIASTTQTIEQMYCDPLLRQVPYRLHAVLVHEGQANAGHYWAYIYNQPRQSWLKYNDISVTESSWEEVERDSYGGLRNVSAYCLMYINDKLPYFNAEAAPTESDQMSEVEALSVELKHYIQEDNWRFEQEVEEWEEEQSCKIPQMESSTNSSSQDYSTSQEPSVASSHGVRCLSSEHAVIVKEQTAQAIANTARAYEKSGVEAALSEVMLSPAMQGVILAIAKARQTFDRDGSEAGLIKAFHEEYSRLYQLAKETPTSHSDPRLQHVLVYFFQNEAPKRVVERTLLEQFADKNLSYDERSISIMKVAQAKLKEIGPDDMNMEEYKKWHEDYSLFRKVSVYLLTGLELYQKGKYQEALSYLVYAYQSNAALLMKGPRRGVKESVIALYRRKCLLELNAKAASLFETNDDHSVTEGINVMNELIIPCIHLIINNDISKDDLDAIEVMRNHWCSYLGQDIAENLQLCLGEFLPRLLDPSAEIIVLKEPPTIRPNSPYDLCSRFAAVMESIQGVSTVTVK
Method in brief: as §1

Measured: log2 ratio of Biotin-Ahx-Ub-VS probe labelling

USP24, sequence (Q9UPU5 whole entry): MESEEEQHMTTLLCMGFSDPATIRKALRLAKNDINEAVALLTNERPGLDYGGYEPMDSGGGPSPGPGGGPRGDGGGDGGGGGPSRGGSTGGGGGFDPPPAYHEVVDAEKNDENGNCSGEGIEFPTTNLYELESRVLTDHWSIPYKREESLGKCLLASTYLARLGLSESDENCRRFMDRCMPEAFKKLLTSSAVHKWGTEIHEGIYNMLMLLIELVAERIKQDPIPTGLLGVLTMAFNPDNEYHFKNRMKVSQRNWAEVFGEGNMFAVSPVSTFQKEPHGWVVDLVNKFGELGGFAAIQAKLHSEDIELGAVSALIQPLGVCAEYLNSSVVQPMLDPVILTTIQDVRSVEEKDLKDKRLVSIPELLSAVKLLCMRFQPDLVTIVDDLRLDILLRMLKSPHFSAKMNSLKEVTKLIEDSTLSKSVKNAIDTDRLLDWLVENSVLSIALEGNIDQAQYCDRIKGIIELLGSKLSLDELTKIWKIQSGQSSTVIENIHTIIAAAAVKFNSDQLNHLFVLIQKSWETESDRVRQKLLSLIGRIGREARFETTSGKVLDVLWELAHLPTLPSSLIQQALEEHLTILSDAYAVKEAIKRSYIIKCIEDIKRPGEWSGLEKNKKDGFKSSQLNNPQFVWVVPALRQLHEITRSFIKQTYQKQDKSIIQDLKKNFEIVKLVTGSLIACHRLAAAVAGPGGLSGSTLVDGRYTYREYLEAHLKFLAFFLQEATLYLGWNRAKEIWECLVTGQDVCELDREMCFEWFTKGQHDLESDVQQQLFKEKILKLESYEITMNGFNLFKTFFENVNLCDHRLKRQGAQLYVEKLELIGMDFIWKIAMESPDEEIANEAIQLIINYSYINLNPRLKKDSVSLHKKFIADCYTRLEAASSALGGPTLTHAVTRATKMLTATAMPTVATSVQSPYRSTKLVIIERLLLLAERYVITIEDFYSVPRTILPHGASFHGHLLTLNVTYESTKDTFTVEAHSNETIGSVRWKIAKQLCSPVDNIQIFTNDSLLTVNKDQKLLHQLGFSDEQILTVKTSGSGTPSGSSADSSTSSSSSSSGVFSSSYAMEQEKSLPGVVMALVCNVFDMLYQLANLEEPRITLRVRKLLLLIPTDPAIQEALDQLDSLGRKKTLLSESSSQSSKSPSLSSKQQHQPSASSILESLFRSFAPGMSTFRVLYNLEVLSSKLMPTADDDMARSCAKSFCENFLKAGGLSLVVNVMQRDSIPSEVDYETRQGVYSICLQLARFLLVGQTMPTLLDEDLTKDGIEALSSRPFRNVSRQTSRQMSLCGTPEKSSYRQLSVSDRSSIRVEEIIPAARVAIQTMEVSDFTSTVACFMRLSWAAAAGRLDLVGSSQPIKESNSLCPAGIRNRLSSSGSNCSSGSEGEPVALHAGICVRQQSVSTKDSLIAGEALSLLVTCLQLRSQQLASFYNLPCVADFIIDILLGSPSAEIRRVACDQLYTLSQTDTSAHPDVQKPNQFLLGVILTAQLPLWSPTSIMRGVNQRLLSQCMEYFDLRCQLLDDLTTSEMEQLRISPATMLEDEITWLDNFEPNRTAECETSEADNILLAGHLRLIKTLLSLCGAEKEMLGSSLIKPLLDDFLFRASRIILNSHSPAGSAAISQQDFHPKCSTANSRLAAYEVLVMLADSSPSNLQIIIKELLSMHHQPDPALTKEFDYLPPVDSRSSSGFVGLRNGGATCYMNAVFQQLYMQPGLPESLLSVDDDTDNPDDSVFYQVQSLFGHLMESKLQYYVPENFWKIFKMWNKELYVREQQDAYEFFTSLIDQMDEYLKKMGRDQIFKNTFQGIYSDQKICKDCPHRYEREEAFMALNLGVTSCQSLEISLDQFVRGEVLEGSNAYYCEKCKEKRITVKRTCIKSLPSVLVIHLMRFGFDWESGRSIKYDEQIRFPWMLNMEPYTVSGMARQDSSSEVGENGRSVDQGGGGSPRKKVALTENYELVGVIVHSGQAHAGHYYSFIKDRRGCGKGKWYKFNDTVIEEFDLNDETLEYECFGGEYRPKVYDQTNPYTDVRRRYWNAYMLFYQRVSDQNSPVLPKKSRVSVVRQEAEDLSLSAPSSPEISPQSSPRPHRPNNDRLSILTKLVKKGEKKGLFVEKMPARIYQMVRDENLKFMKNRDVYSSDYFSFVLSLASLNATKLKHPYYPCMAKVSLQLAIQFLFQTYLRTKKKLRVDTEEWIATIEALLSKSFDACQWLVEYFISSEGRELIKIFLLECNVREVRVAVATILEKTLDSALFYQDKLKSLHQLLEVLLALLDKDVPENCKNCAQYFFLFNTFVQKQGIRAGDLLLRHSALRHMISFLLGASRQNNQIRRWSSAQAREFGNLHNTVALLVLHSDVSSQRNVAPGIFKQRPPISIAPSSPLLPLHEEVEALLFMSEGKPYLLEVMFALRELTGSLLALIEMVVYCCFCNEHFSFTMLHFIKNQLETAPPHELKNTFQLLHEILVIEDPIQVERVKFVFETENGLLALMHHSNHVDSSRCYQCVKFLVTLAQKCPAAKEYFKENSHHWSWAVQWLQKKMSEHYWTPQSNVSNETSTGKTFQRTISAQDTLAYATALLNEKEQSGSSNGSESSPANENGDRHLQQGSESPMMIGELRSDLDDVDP

Cl.O=C(CCl)NCc1cc2c(nc1O)CCCC2
inactive: [1] -0.0739 | [2] -0.0357 | [3] -0.254 | [4] -0.59 | [5] -0.576
